Source: PubChem BioAssay AID1259421 (Broad Institute, 2018)
Values joined by “and” are separate entries in the source; they are usually repeats but may differ in a detail not shown here. Identical values can stand only once. Among all 6,400 compounds or so, about 610 (9.5%) were called active. No stated cut-off is given here; in the data, active means activity change below about -70%; inconclusive means no clear call, values can overlap the other calls; inactive means above that. The full list was thinned out, with actives kept by preference. A structure can be active in one record and inactive in another.

Test: T. gondii ME49Luc in HeLa cells, luciferase assay, 72 h, no IFN-y (AID 1259421)
Details: stronger effect = lower value, concentration not given here

SMILES | activity change, negative = inhibition
CC[C@H]1CN2CCc3cc(OC)c(OC)cc3C2C[C@@H]1CC1NCCc2cc(OC)c(OC)cc21 (some centres not stated) | -81.1% (active) and -96.6% (active)
OCCN1C[C@@H](O)[C@@H](O)C(O)C1CO (some centres not stated) | 10.9% (inactive)
Cc1cc(=O)oc2c(C=O)c(O)ccc12 | 16.5% (inactive)
COC(=O)N1CCN(Cc2cccc(NC(=O)Nc3ccc(C)nc3)c2F)CC1 | 9.25% (inactive)
O=C(OCC(O)CO)c1ccccc1Nc1ccnc2cc(Cl)ccc12 (configuration not stated) | 5.66% (inactive)
O=S1(=O)N[C@H]2CCCN2c2ccccc21 | 1.4% (inactive)
CN1C(=O)C[C@@H](C(=O)N[C@@H](Cc2cnc[nH]2)C(=O)N2CCC[C@H]2C(N)=O)NC1=O | -66.5% (inactive)
CC(C)(C(=O)O)c1ccc(C(=O)CCCN2CCC(OC(c3ccccc3)c3ccccc3)CC2)cc1 | 6.98% (inactive)
COc1nccc(-c2c(-c3ccc(F)cc3)ncn2C2CCNCC2)n1 | -64.9% (inactive)
NCCNS(=O)(=O)c1cccc2c(Cl)cccc12 | -0.625% (inactive)
O=C(O)CCCCN(CCc1ccccc1OCc1ccc(CCc2ccccc2)cc1)Cc1ccc(C(=O)O)cc1 | 10.8% (inactive)
Cc1cc(C)c2c(c1)[C@@H](N(Cc1cc(C(F)(F)F)cc(C(F)(F)F)c1)c1nnn(C)n1)CCCN2CC1CCC(C(=O)O)CC1 (some centres not stated) | -80.5% (active)
COc1cc(F)c(C(C)C)cc1-c1ccc(C(F)(F)F)cc1CN1C(=O)O[C@H](c2cc(C(F)(F)F)cc(C(F)(F)F)c2)[C@H]1C | 13.2% (inactive)
CCCN(CCC)CC1CCCCN1CCNC(=O)N1c2ccccc2C(=O)Nc2cccnc21 (configuration not stated) | 3.45% (inactive)
Cc1[nH]c2ccccc2c1CCNC(=O)c1cccs1 | 9.58% (inactive)
CCc1nc(N)nc(N)c1-c1ccc(Cl)cc1 | -89.2% (active) and -80% (active)
CC(=O)O[C@H]1CC[C@@]2(C)C(C[C@@H](OC(C)=O)[C@]3(C)C2CC[C@@]2(C)[C@H](c4ccoc4)OC(=O)[C@H]4O[C@]423)C1(C)C (some centres not stated) | -27.9% (inactive)
N#C/C(=C/c1ccc(O)c(O)c1)C(=O)NCCCc1ccccc1 | -10.8% (inactive)
Nc1c[n+](N2CCOCC2)no1 | 18.8% (inactive)
CC12CCC(C(=O)N(CCCCN3CCN(c4ccccn4)CC3)C1=O)C2(C)C (configuration not stated) | -4.45% (inactive)
CN1CC(C(=O)NC2(C)OC3(O)C4CCCN4C(=O)C(Cc4ccccc4)N3C2=O)CC2c3cccc4[nH]cc(c34)CC21 (configuration not stated) | -10.4% (inactive)
CCCCCCn1c(=O)c2c(ncn2C)n(C)c1=O | 11.4% (inactive)
CCS(=O)(=O)N1CCN(c2ccc(Nc3ncc(C(N)=O)c(NC4CC4)n3)cc2)CC1 | -79.3% (active)
O=C(CCCCCCNC(=O)c1cnc(N(c2ccccc2)c2ccccc2)nc1)NO | -10.9% (inactive)
CC#C[C@]1(O)CC[C@H]2[C@@H]3CCC4=CC(=O)CCC4=C3[C@@H](c3ccc(N(C)C)cc3)C[C@@]21C | -77.6% (active) and 19.9% (inactive)
COc1c(-c2coc3cc4c(cc3c2=O)CC(O)C(C)(C)O4)ccc2c1C=CC(C)(C)O2 (configuration not stated) | -80% (active)

SMILES | activity change, negative = inhibition
Cc1cn([C@H]2C[C@H](N=[N+]=[N-])[C@@H](CO)O2)c(=O)[nH]c1=O | -81.6% (active)
COc1cc(N)c(Cl)cc1C(=O)N[C@@H]1CCNCC1OC (some centres not stated) | 8% (inactive)
NC(N)=NCCC[C@H](N)C(=O)NCC(=O)N[C@@H](CC(=O)O)C(=O)N[C@@H](CO)C(=O)O | 12.1% (inactive)
CC1(C)C2CC[C@]3(C)C(C(=O)C=C4[C@H]5C[C@@](C)(C(=O)O)CC[C@]5(C)CC[C@]43C)[C@@]2(C)CC[C@@H]1O (some centres not stated) | 1.01% (inactive)
CC(=O)O[C@H]1C[C@@]2(C)[C@@H](C[C@@H](O)[C@H]3[C@@]4(C)CC[C@@H](O)[C@@H](C)C4CC[C@@]32C)/C1=C(/CCC=C(C)C)C(=O)O (some centres not stated) | -17.8% (inactive)
CC[C@H](Nc1ncnc2nc[nH]c12)c1nc2cccc(F)c2c(=O)n1-c1ccccc1 | 0.609% (inactive)
CCn1c(=O)n(C2=C(CO)CN(CC3CCCCCCC3)CC2)c2ccccc21 | 12.4% (inactive) and -0.696% (inactive)
COc1c(O)cc2c(c1O)[C@H]1O[C@H](CO)[C@@H](O)[C@H](O)[C@@H]1OC2=O | -5.41% (inactive)
C=C1C(=O)O[C@@H]2[C@H]3C(C)=CC[C@@]34O[C@@]4(C)CC[C@@H]12 | 18.9% (inactive)
N#C/C(=C/c1ccc(O)c(O)c1)C(=O)NCCCCc1ccccc1 | 28.9% (inactive)
COc1ccccc1OCC(O)CNC(C)C (configuration not stated) | 17.1% (inactive) and 3.92% (inactive)
Cc1cc(C)c(Nc2ccnc(Nc3ccc(C#N)cc3)n2)c(C)c1 | -44.9% (inactive)
Nc1nccc2c1ncn2[C@@H]1O[C@H](CO)C(O)C1O (some centres not stated) | -4.71% (inactive)
CC[C@@H]1OC(=O)C[C@@H](O)[C@H](C)[C@@H](O[C@@H]2O[C@H](C)[C@@H](O)[C@H](N(C)C)[C@H]2O)[C@@H](CCN2C[C@H](C)C[C@H](C)C2)C[C@@H](C)C(=O)/C=C/C(C)=C\[C@@H]1CO[C@@H]1O[C@H](C)[C@@H](O)[C@@H](OC)[C@H]1OC | 17.5% (inactive)
NC(=O)c1ccc[n+]([C@@H]2O[C@H](COP(=O)(O)OP(=O)(O)OC[C@H]3O[C@@H](n4cnc5c(N)ncnc54)[C@H](O)[C@@H]3O)[C@@H](O)[C@H]2O)c1 | -1.89% (inactive)
NC(N)=NCC1COC2(CCCCC2)O1 (configuration not stated) | -1.54% (inactive)
CC(=O)c1cc2ccccc2oc1=O | -2.07% (inactive)
COC1C=COC2(C)Oc3c(C)c(O)c4c(c3C2=O)C2(C=C(NC(=O)/C(C)=C\C=C/C(C)C(O)C(C)C(O)C(C)C(OC(C)=O)C1C)C4=O)OCC(=O)O2 (configuration not stated) | -2.28% (inactive)
CC(C)(O)CC[C@@H](O)[C@](C)(O)C1CC[C@@]2(O)C3=CC(=O)C4C[C@@H](O)[C@@H](O)C[C@]4(C)C3CC[C@]12C (some centres not stated) | 12.6% (inactive)
CCCC(=O)Oc1ccc2[nH]c(C(=O)c3cc4ccccc4[nH]3)cc2c1 | 5.11% (inactive)
Cc1cccc(Oc2cnc(=O)[nH]c2)c1 | 9.21% (inactive)
C/C(=C\c1csc(C)n1)[C@@H]1C[C@@H]2O[C@]2(C)CCC[C@H](C)[C@H](O)[C@@H](C)C(=O)C(C)(C)[C@@H](O)CC(=O)N1 | -94.8% (active)
CCOc1nc2cccc(C(=O)O)c2n1Cc1ccc(-c2ccccc2-c2nn[nH]n2)cc1 | -59.6% (inactive)
C/C(=C/c1ccc(C(=O)O)cc1)c1ccc2c(c1)C(C)(C)CCC2(C)C | -3.41% (inactive)
CN1C2CC(OC(=O)[C@H](CO)c3ccccc3)C[C@H]1[C@H]1OC21 (some centres not stated) | 1.54% (inactive)
COc1cccc(N2CCN(C3=Nc4c(F)cccc4[C@H](CC(=O)O)N3c3cc(C(F)(F)F)ccc3OC)CC2)c1 | -1.57% (inactive)
